DT40 TDP1 no CPT – qHTS for Inhibitors of human tyrosyl-DNA phosphodiesterase 1 (TDP1): qHTS in cells in absence of CPT; AID 686978, 2013; 420,000 tested, 15% active; DT40 Tdp1-/- hTDP1 cells, no CPT, ATP luminescence, 48 h; Potency, µM (highest dose often 46.2 µM), most hits filed as inhibitors; also: nearly all actives have a fitted effect of over 55% in size
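Cells were dispensed at 400 per well, compounds added by pin tool, plates incubated ≥48 hr at 37 °C, then CellTiter-Glo added for 30 min at room temperature before luminescence reading. Line: DT40 Tdp1-/- complemented with hTDP1; camptothecin omitted.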
RORg inh – qHTS for inhibitors of ROR gamma transcriptional activity. Nuclear receptor ROR-gamma (Mus musculus), P51450. Drosophila S2 Gal4-RORgamma UAS-luciferase reporter, 20 h. Potency, µM (titrated, usually from 53.6 µM), usual class: inhibitors. 310,000 tested, 5.4% active. AID 2551, 2010; also: nearly all actives have a fitted effect of over 60% in size
Target sequence (P51450 whole entry, looked up, the tested form may be a part): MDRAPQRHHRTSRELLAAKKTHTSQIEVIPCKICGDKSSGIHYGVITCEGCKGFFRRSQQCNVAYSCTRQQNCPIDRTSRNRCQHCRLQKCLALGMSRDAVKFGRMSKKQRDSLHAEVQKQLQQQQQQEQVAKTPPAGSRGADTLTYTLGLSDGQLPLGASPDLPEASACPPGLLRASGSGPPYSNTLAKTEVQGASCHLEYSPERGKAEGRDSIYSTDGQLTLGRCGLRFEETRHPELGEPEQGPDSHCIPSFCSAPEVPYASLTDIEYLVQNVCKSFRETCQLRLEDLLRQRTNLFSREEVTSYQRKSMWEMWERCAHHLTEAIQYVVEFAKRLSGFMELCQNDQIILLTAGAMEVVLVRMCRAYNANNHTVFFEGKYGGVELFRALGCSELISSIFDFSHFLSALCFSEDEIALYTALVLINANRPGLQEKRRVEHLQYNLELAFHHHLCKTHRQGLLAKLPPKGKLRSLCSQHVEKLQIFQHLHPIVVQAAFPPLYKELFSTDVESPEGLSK
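Luminescence from a UAS-regulated Photinus luciferase reporter in stably transfected Drosophila Schneider cells is measured; decreased signal marks ROR gamma inhibition. Fusion expression is induced by 700 uM copper sulfate for 20 hr.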
ELG1 repair inh – qHTS screen for small molecules that inhibit ELG1-dependent DNA repair in human embryonic kidney (HEK293T) cells expressing luciferase-tagged ELG1; HEK293T ELG1-luciferase reporter, luminescence, 16 h; DNA damage induced by 5-fluorouridine; Potency, µM (series often up to 46.1 µM), usual class: inhibitors; 330,000 tested, 2.3% active; also: nearly all actives have a fitted effect of over 55% in size
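5-Fluorouridine DNA damage + compound/DMSO, 2,000 cells/well, 16 h, 37 °C/5% CO2. ONE-Glo, 30 min RT, luminescence. Readout = decrease in reporter signal.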
ALOX12 inh – Primary qHTS assay for inhibitors of human arachidonate 12S-lipoxygenase (ALOX12): Round 2; AID 1671190, 2021; Potency, µM (highest dose often 108 µM), actives largely listed as inhibitors; purified 12hLO, xylenol orange hydroperoxide absorbance; 580,000 tested, 1.1% active
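Purified human 12hLO at 150 nM in 25 mM Hepes, 0.01% Triton X-100, pH 7.0, preincubated 15 min at room temperature with compound. Reaction started with 40 uM arachidonic acid, 30 min at room temperature. Hydroperoxide measured by Fe-xylenol orange, 573/405 nm absorbance ratio.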
TDP1 cell CPT – qHTS for Inhibitors of human tyrosyl-DNA phosphodiesterase 1 (TDP1): qHTS in cells in presence of CPT. chicken DT40 Tdp1-/-;hTDP1 cells + 20 nM CPT, ATP luminescence, 48 h. Potency, µM (doses to about 46.2 µM), usual class: inhibitors. 420,000 tested, 12% active; also: nearly all actives have a fitted effect of over 55% in size
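Cell growth measured by CellTiter-Glo luminescence after a minimum 48 h, 37 C compound exposure with 20 nM CPT in Tdp1-knockout DT40 cells stably expressing hTDP1, seeded 400/well; qHTS titration format.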
Gal4-VP16 FLuc – VP16 counterscreen qHTS for inhibitors of ROR gamma transcriptional activity. Drosophila S2 Gal4-VP16 UAS-luciferase, luminescence, 20 h. Potency, µM (doses to about 53.6 µM), hits mostly inhibitors. 310,000 tested, 3.5% active;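 also: Gal4-VP16 expression switched on by copper sulfate through the metallothionein promoter; nearly all actives have a fitted effect of over 50% in size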
A number is an active result; [ ] = dose if it differs, or a comment. The list is not random: actives were taken first. Their share in the collection is about 15%. Calls follow the shape of the dose curve; as a rule, active = well fitted curve in the direction sought with a large enough effect; inconclusive = small, poorly fitted or top-dose-only effect, or another doubt; inactive = no such curve, though single readings can be large; an effect the other way counts as inactive or inconclusive.

How did CCCCOc1ccc(CNC(=O)Cc2ccc(NC(=O)N3CCCCc4ccccc43)cc2)cc1 do in these assays?
DT40 TDP1 no CPT: 16µM; ALOX12 inh: inactive; TDP1 cell CPT: 15µM

Results for O=C(OCc1ccccc1)N1CCOCC12CCN(Cc1cccs1)CC2 ?
ALOX12 inh: inactive

How did CCc1cc(-c2nnn(CCC3COCCO3)c2CC)cc(CC)c1-c1cn(CCc2c[nH]c3ccccc23)nn1 (stereo not given) do in these assays?
DT40 TDP1 no CPT: inconclusive; ALOX12 inh: inactive; TDP1 cell CPT: inconclusive

Results for CCOC(=O)/C=C1\CN(Cc2cc(OC)c(OC)c(OC)c2)S(=O)(=O)c2ccc(C(F)(F)F)cc21 ?
DT40 TDP1 no CPT: 12µM; RORg inh: inactive; ELG1 repair inh: inconclusive; ALOX12 inh: inactive; TDP1 cell CPT: 23µM; Gal4-VP16 FLuc: inconclusive

What do the screens show for `CCOC(=O)N1CCN(C(=O)C[C@@H]2C[C@@]3(C(=O)OCC)CCCC=C3N(CCC3=CCCCC3)C2=O)CC1`?
DT40 TDP1 no CPT: 16µM; ALOX12 inh: inactive; TDP1 cell CPT: inconclusive

What do the screens show for `COc1ccc(N(CC(=O)N/N=C/c2ccc(-c3ccc([N+](=O)[O-])cc3)o2)S(=O)(=O)c2ccc(C)cc2)cc1`?
DT40 TDP1 no CPT: inconclusive; RORg inh: inactive; ELG1 repair inh: inactive; ALOX12 inh: inactive; TDP1 cell CPT: inactive; Gal4-VP16 FLuc: inactive

What do the screens show for `COC(=O)c1cn([C@H]2CO[C@H]3[C@@H]2OC[C@H]3OC(=O)Nc2ccccc2)nn1`?
ALOX12 inh: inactive

Results for CN(Cc1ccccc1)C(=O)c1ccc2c(c1)N(Cc1ccc(Cl)cc1)C(=O)c1ccccc1S2=O (stereo not given) ?
DT40 TDP1 no CPT: 16µM; ALOX12 inh: inconclusive; TDP1 cell CPT: 16µM

What do the screens show for `CCOC(=O)CNC(=O)CCc1nnc2ccc(N3CCC(C)CC3)nn12`?
DT40 TDP1 no CPT: inconclusive; RORg inh: inactive; ELG1 repair inh: inactive; ALOX12 inh: inactive; TDP1 cell CPT: 23.1µM; Gal4-VP16 FLuc: inactive

How did COc1ccc2[nH]cc(CCNC(=O)CCC3CCN(C(=O)c4ccccc4)CC3)c2c1 do in these assays?
ALOX12 inh: inactive

Results for CCc1c(O)c(/C(C)=N\O)c(=O)n(-c2ccccc2)c1-c1ccccc1 ?
DT40 TDP1 no CPT: inactive; RORg inh: inconclusive; ELG1 repair inh: inactive; ALOX12 inh: inactive; TDP1 cell CPT: inactive; Gal4-VP16 FLuc: 35µM

Results for Cc1ccc(C)c(NC(=O)C(C)Sc2nc3ccccc3nc2C)c1 (stereo not given) ?
ALOX12 inh: inactive

How did CCOc1ccc(NC(=O)CSC2=NN3CCCC(=O)N=C3S2)cc1 do in these assays?
DT40 TDP1 no CPT: inconclusive; RORg inh: inactive; ELG1 repair inh: inactive; ALOX12 inh: inactive; TDP1 cell CPT: inconclusive; Gal4-VP16 FLuc: inactive

What do the screens show for `CCCCNC(=O)C1(NC(=O)Nc2ccc(C)cc2)CCCCC1`?
DT40 TDP1 no CPT: inconclusive; RORg inh: inactive; ELG1 repair inh: inactive; ALOX12 inh: inactive; TDP1 cell CPT: 7.31µM; Gal4-VP16 FLuc: inactive

Results for O=C(COC(=O)c1cccs1)NCCC1=CCCCC1 ?
DT40 TDP1 no CPT: inactive; RORg inh: inactive; ELG1 repair inh: inactive; ALOX12 inh: inactive; TDP1 cell CPT: inactive; Gal4-VP16 FLuc: inactive

What do the screens show for `COc1ccc(OC)c(NC(=O)COc2cc(C)cc(C)c2C)c1`?
ALOX12 inh: inactive

How did CC(C)CN1CC(COCc2ccccc2)Oc2ccccc2S1(=O)=O (stereo not given) do in these assays?
DT40 TDP1 no CPT: inconclusive; ELG1 repair inh: inconclusive; ALOX12 inh: inactive; TDP1 cell CPT: 20.6µM

How did O=C(NCCc1ccccc1)c1nc(-c2ccc3[nH]ccc3c2)no1 do in these assays?
ALOX12 inh: inactive

What do the screens show for `Cc1ccccc1NC(=O)c1cc2ccccc2o1`?
DT40 TDP1 no CPT: inactive; RORg inh: inactive; ELG1 repair inh: inconclusive; ALOX12 inh: inactive; TDP1 cell CPT: inactive; Gal4-VP16 FLuc: inactive

How did CC(Oc1ccc(F)cc1)C(=O)Nc1ccccc1C(=O)N1CCCCC1 (stereo not given) do in these assays?
DT40 TDP1 no CPT: inconclusive; ELG1 repair inh: inactive; ALOX12 inh: inactive; TDP1 cell CPT: 15µM

How did O=C(Cn1cnc2ccccc21)Nc1cccc(S(=O)(=O)N2CCCC2)c1 do in these assays?
DT40 TDP1 no CPT: 4.1µM; ELG1 repair inh: inactive; TDP1 cell CPT: 5.8µM

What do the screens show for `COc1ccc(/C=C2\C(=O)NC(=S)N2C(=O)c2ccc(C)cc2)cc1`?
DT40 TDP1 no CPT: 15µM; RORg inh: 22µM; ELG1 repair inh: inactive; ALOX12 inh: inconclusive; TDP1 cell CPT: inconclusive; Gal4-VP16 FLuc: inconclusive

Results for CC(C)CC(=O)N1CC[C@H]2COC(=O)N2c2cc(F)ccc2C1 ?
ALOX12 inh: inactive

What do the screens show for `Cc1ccc(S(=O)(=O)NCCS(=O)(=O)N2CCN(c3ccc(F)cc3)CC2)cc1`?
DT40 TDP1 no CPT: 12µM; ELG1 repair inh: inactive; TDP1 cell CPT: inconclusive

What do the screens show for `Cc1cc(C)nc(NC2=NC3CCCCC3N2)n1` (stereo not given)?
DT40 TDP1 no CPT: inconclusive; RORg inh: inactive; ELG1 repair inh: inconclusive; ALOX12 inh: inactive; TDP1 cell CPT: 21µM; Gal4-VP16 FLuc: inactive

What do the screens show for `CCc1n[nH]c2c1/C(=N\O)CC(c1ccccc1)C2` (stereo not given)?
DT40 TDP1 no CPT: 23µM; RORg inh: inactive; ELG1 repair inh: inactive; ALOX12 inh: inactive; TDP1 cell CPT: inconclusive; Gal4-VP16 FLuc: inactive

Results for CC(=O)Nc1ccc(S(=O)(=O)N(Cc2ccco2)Cc2cc3ccccc3[nH]c2=O)cc1 ?
DT40 TDP1 no CPT: inconclusive; RORg inh: inconclusive; ELG1 repair inh: inconclusive; ALOX12 inh: inactive; TDP1 cell CPT: inconclusive; Gal4-VP16 FLuc: inactive

What do the screens show for `COc1ccc(C(=O)Oc2ccc3c(c2)OCO3)cc1OC`?
DT40 TDP1 no CPT: inactive; RORg inh: inactive; ELG1 repair inh: inconclusive; ALOX12 inh: inactive; TDP1 cell CPT: inactive; Gal4-VP16 FLuc: inactive

From PubChem
